# Assay results from PMC7826789 (International Journal of Molecular Sciences, 2021).
smiles,measurement,setting,value
CC(C)COC(=O)c1ccc2c(c1)/C(=C/Nc1ccc(S(N)(=O)=O)cc1)C(=O)N2 [GW416981X],Kinases covered,CDK2,CDK2
same,Kinases covered,CDK3,CDK3
CCC(NN(C)C)=C1C(=O)Nc2ccc(C(C)=O)cc21 [BI00036838],Kinases covered,CDK7,CDK7
CCn1cc(-c2ccnc3[nH]c(-c4cccc(CN(C)C)c4)cc23)c(-c2ccc(NC(=O)N(C)C)cc2)n1 [GSK1070916],Kinases covered,AURKC,AURKC
CCCS(=O)(=O)Nc1ccc(F)c(-n2cc(-c3cncc(OC)c3)nn2)c1F [BI00865461],Kinases covered,BRAF,BRAF
NS(=O)(=O)c1ccc(Nc2ncc(-c3ccccc3)o2)cc1 [GW572399X],Kinases covered,CDK2,CDK2
CN(C)CCN(C)C(=O)c1cc(-c2ccncc2)c(-c2ccc(Cl)c(O)c2)o1 [SB-710397],Kinases covered,BRAF,BRAF
COc1cc(C=NNc2ncnc3c2cnn3-c2ccccc2)ccc1O [GW513184X],Kinases covered,AurkA,AurkA
CN(C)C/C=C/C(=O)Nc1ccc(C(=O)N2CCC[C@@H](Nc3ncc(Cl)c(-c4c[nH]c5ccccc45)n3)C2)cc1 [THZ531],Kinases covered,CDK12,CDK12
same,Kinases covered,CDK13,CDK13
COC(=O)c1c(-c2ccccc2)c2cc(OC)ccc2c(=O)n1Cc1ccccc1 [TPKI-97],Kinases covered,BRAF,BRAF
O=C(Nc1n[nH]c2nc(-c3ccc(O)cc3)c(Br)cc12)C1CC1 [SB-725317],Kinases covered,CDK2,CDK2
CN1CCN(C(=O)c2ccc(NC(=O)Nc3ccc(N(C)c4ccnc(Nc5ccc(CS(C)(=O)=O)cc5)n4)cc3)cc2)CC1.Cl [GW830263A],Kinases covered,AURKC,AURKC
COc1cc2ncnc(Nc3cccc(Cl)c3F)c2cc1O[C@H]1CC[C@@]2(CC1)NCCNC2=O [BI00113608],Kinases covered,BLK,BLK
Cn1cc(-c2ccc(-c3cncc(Cl)c3N3CCC4(CCNC4=O)CC3)cc2)cn1 [CCT251545],Kinases covered,CDK19,CDK19
same,Kinases covered,CDK8,CDK8
CC(C)N1CC(=O)N(C)c2cnc(Nc3cccc(S(=O)(=O)CCN4CCOCC4)c3)nc21 [BI00009348],Kinases covered,BMPR2,BMPR2
NS(=O)(=O)c1ccc(N/N=C2\C(=O)Nc3ccc(Cl)cc32)cc1 [GW280670X],Kinases covered,CDK2,CDK2
NS(=O)(=O)c1ccc(N/N=C2\C(=O)Nc3ccc(C(=O)NCc4ccncc4)cc32)cc1 [GW300657X],Kinases covered,CDK2,CDK2
Cc1ccc(C(=O)Nc2ccc(Nc3ccnc4cc(-c5ccccn5)ccc34)cc2O)cc1 [GW440146],Kinases covered,BLK,BLK
COc1cc2ncnc(Nc3cccc(Cl)c3F)c2cc1O[C@H]1CC[C@H]([C@@H]2NCCNC2=O)CC1 [BI00133844],Kinases covered,BLK,BLK
Cn1ncc2cc(-c3cnc(N)c(Cl)c3N3CCC4(CCNC4=O)CC3)ccc21 [CCT251921],Kinases covered,CDK19,CDK19
same,Kinases covered,CDK8,CDK8
COc1ccc2[nH]c3c4[nH]c5ccc(OC)cc5c4c4c(c3c2c1)C(=O)NC4=O [GW296115X],Kinases covered,BRSK1,BRSK1
same,Kinases covered,BRSK2,BRSK2
COC[C@@H](C)N[C@H]1CC[C@H](Nc2cc(-c3cccc(NCC4(C#N)CCOCC4)n3)c(Cl)cn2)CC1 [NVP-2],Kinases covered,CDK13,CDK13
same,Kinases covered,CDK9,CDK9
COc1cc(-c2cncc(-c3cnn(C4CCNCC4)c3)c2)cc(OC)c1OC [K05908],Kinases covered,BMPR1A,BMPR1A
same,Kinases covered,BMPR1B,BMPR1B
NS(=O)(=O)c1ccc(N/N=C2\C(=O)Nc3ccc(-c4cnco4)cc32)cc1 [GW276655],Kinases covered,CDK2,CDK2
CN(C)CCOc1ccc(-c2nc(-c3ccc4c(c3)CC/C4=N\O)c(-c3ccncc3)[nH]2)cc1 [SB-590885],Kinases covered,BRAF,BRAF
CN(C)CCNC(=O)Nc1ccc(N(C)c2ccnc(Nc3ccc(CS(C)(=O)=O)cc3)n2)cc1.Cl [GW830900A],Kinases covered,AURKC,AURKC
CN(C)C/C=C/C(=O)Nc1ccc(C(=O)Nc2cccc(Nc3ncc(Cl)c(-c4c[nH]c5ccccc45)n3)c2)cc1 [THZ1],Kinases covered,CDK7,CDK7
COc1cc2ncnc(Nc3ccc(F)c(Cl)c3)c2cc1O[C@H]1CC[C@H](N)CC1 [BIBW3133BS],Kinases covered,BUB1,BUB1
C#Cc1cccc(Nc2ncnc3cc(OC)c(OC4CCN(C)CC4)cc23)c1 [BI00007366],Kinases covered,BUB1,BUB1
O=C(Nc1cccc(-c2nn3ncccc3c2-c2ccnc(Nc3cccnc3)n2)c1)c1c(F)cccc1F [GSK312879],Kinases covered,BRAF,BRAF
C=CC(=O)Nc1cc(-n2c(=O)ccc3cnc4ccc(-c5ccc(NS(C)(=O)=O)cc5)cc4c32)ccc1C [BMX-IN-1],Kinases covered,BMX,BMX
same,Kinases covered,BTK,BTK
COc1cccc(-c2c[nH]c3c(N/N=C/c4ccncc4)ncnc23)c1 [GW814408X],Kinases covered,AURKC,AURKC
